TDP1 block = qHTS Assay for Inhibitors of Tyrosyl-DNA Phosphodiesterase (TDP1) | Tyrosyl-DNA phosphodiesterase 1 (Homo sapiens), Q9NUW8 | recombinant TDP1, AlphaScreen DNA substrate cleavage | Potency, µM (highest dose often 130 µM), without a hit: at the highest dose activity change, negative = inhibition, most hits filed as inhibitors | 0.28% of 350,000 active; note: potency is the fitted concentration of half-maximal effect; nearly all actives have a fitted effect of over 40% in size
Target sequence (Q9NUW8 whole entry, looked up): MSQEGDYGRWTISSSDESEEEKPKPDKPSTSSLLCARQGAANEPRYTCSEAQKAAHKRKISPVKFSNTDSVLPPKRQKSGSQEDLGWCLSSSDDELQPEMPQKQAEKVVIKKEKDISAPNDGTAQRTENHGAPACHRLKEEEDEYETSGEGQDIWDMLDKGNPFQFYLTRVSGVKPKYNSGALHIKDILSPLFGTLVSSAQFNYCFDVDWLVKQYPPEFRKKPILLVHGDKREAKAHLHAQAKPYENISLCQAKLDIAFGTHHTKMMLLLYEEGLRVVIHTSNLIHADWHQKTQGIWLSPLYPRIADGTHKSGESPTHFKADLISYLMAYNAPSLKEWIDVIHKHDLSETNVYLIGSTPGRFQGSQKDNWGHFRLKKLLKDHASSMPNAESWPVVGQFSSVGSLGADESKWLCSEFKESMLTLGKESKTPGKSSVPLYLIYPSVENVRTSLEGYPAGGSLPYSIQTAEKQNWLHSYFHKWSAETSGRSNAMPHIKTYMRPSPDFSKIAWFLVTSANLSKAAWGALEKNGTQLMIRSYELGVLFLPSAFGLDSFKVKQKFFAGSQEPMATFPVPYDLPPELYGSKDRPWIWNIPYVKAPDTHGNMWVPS
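Tdp1 1 nM final; 15 min RT w/ cpd; substrate 15 nM, 5 min; beads 10 ug/ml, 10 min; AlphaScreen read. Neg ctrl: no enzyme.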
Six1-Eya2 inh = qHTS Assay for Inhibitors of the Six1/Eya2 Interaction; Homeobox protein SIX1 (Homo sapiens) + Protein phosphatase EYA2 (Homo sapiens), …; AlphaScreen GST-Six1/His-Eya2 binding, biochemical; hits give low values; activity change, % (test concentration not listed); 0.56% of 360,000 active; in the data active = activity change below about -65%; inconclusive = mostly about -30% to -63%
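GST-Six1 + His-Eya2 (5X stock: 250/500 nM); Tris pH 8.0, 300 mM NaCl, 0.05% BSA, 0.02% Tween 20; GSH donor/Ni acceptor beads; 1 h 37 °C dark; AlphaScreen readout.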
CtBP-E1A inh = qHTS Assay for Inhibitors of the CtBP/E1A Interaction; activity change, % (test concentration not listed); AlphaScreen GST-E1A/His-CtBP binding, 1536-well; hits give low values; AID 651724, 2012; 0.49% of 340,000 active; CtBP / adenovirus E1A interaction (AlphaScreen); in the data active = activity change below about -65%; inconclusive = mostly about -30% to -63%
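Homogeneous bead-based format: GST-tagged E1A captured on glutathione donor beads, His-tagged CtBP on nickel acceptor beads; compounds precede bead addition by 2 h at 37 °C.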
DT40 TDP1 no CPT = qHTS for Inhibitors of human tyrosyl-DNA phosphodiesterase 1 (TDP1): qHTS in cells in absence of CPT; DT40 Tdp1-/- hTDP1 cells, no CPT, ATP luminescence, 48 h; Potency, µM (series often up to 46.2 µM), for inactives: top-dose activity change, negative = growth inhibition, most hits filed as inhibitors; 15% of 420,000 active; note: potency is the fitted concentration of half-maximal effect; nearly all actives have a fitted effect of over 55% in size
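Growth of hTDP1-complemented DT40 Tdp1-knockout cells is measured by ATP luminescence after at least 48 hr compound exposure at 37 °C, with DMSO substituting for the 20 nM CPT used in the parallel screen.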
IL-1B inflam inh = qHTS for Inhibitors of Inflammasome Signaling: IL-1-beta AlphaLISA Primary Screen; THP-1 LPS/ATP IL-1B secretion, AlphaLISA, 16 h; hits give low values; activity change, % at 57.5 µM; 4.7% of 360,000 active; AID 743279, 2014; in the data active = activity change below about -50%; inconclusive = mostly about -30% to -49%
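Secreted IL-1B measured by AlphaLISA bead assay after 16 h compound exposure of THP-1 cells; compounds (final up to 57.5 uM) added 1 h before LPS (250 ng/mL) and ATP (1.25 mM) stimulation; lower signal means less secretion.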
TDP1 cell CPT = qHTS for Inhibitors of human tyrosyl-DNA phosphodiesterase 1 (TDP1): qHTS in cells in presence of CPT; chicken DT40 Tdp1-/-;hTDP1 cells + 20 nM CPT, ATP luminescence, 48 h; Potency, µM (series often up to 46.2 µM), for inactives: top-dose activity change, negative = growth inhibition, usual class: inhibitors; 12% of 420,000 active; AID 686979, 2013; note: potency is the fitted concentration of half-maximal effect; nearly all actives have a fitted effect of over 55% in size
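Cell growth measured by CellTiter-Glo luminescence after a minimum 48 h, 37 C compound exposure with 20 nM CPT in Tdp1-knockout DT40 cells stably expressing hTDP1, seeded 400/well; qHTS titration format.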
Starred values were filed as active, the others as inactive; ? = inconclusive; . = not tested or not shown; [ ] = another dose, or the depositor's remark. This is a sample that favours compounds with a hit; in the whole collection about 18% have one here. Unless noted, calls come from the whole dose curve; as a rule, active = well fitted curve in the direction sought with a large enough effect; inconclusive = small, poorly fitted or top-dose-only effect, or another doubt; inactive = no such curve, though single readings can be large; an effect the other way counts as inactive or inconclusive. % is set by controls: 0 for no effect and ±100 for the full control effect.

SMILES	TDP1 block	Six1-Eya2 inh	CtBP-E1A inh	DT40 TDP1 no CPT	IL-1B inflam inh	TDP1 cell CPT
Cc1ccc(S(=O)(=O)N2CCc3cc(C(=O)NCCc4ccccc4)ccc32)cc1	0%	.	.	-28%	.	?
COc1cccc(CN(C)C(=O)c2cc(COc3ccc4ncccc4c3)on2)c1	7%	-9	-1	2.9µM*	-7	3.3µM*
Cc1ccc2c(c1)COc1c3ccc(C(=O)N[C@@H](C)CO)cc3nn1-2	2%	1	-1	?	-21	?
O=C(/C=C/c1ccc2c(c1)OCO2)c1ccccc1	6%	.	.	.	.	.
CCOC(=O)c1c(-c2ccc(C)cc2)csc1NC(=O)CCN1CC(C)OC(C)C1 (stereo unspecified)	-6%	-3	-7	26µM*	-6	?
CC(=O)c1cccc(NC(=S)NCCC2=CCCCC2)c1	8%	-7	-4	15µM*	-16	16µM*
Cc1nc(SCC(=O)Nc2ccc(F)cc2)c(C#N)c(C)c1CC(=O)c1ccc(Br)cc1	3%	3	5	?	15	16µM*
O=c1nc(C(F)(F)F)nc2ccccn12	5%	4	3	-20%	-5	9%
CS(=O)(=O)N1CCC(Oc2ccccc2C(=O)N2CCCCC2CO)CC1 (stereo unspecified)	-1%	3	2	3%	6	5%
O=C(Nc1ccc(SC(F)F)cc1)c1ccc2nccnc2c1	7%	16	48	?	-97*	?
CCCCC(=O)N(C)c1c(C)nc2ccc(C(=O)NCCOc3ccc(OC)cc3)cn12	.	5	-22	-30%	-4	-19%
N#Cc1ccccc1CSc1nnc(-c2ccccc2)o1	-1%	.	.	.	.	.
NC(=S)N/N=C/c1ccccc1O	9%	-87*	-68*	?	5	?
Cc1cc(C(=O)Cn2nnc(-c3ccc(Cl)cc3)n2)c(C)n1CC1CCCO1 (stereo unspecified)	0%	-9	14	?	-71*	12µM*
Cn1cccc1Cc1nnc(SCC(=O)Nc2cccc(F)c2)n1CCc1ccccc1	0%	-19	-9	?	-21	23µM*
O=C(CCS(=O)(=O)c1cccc2nonc12)Nc1c(F)cccc1F	9%	.	.	?	.	-21%
CSc1ncccc1C(=O)NNc1cc(Cl)ccc1Cl	.	1	6	5%	13	-16%
Cc1oc2ncn(CC(C)C)c(=O)c2c1C(=O)NCCCN1CCCCC1	-2%	.	.	-1%	.	-1%
CCCOc1ccccc1C(=O)Nc1nc2c(s1)CCCC2	2%	.	.	18µM*	.	21µM*

Source: PubChem BioAssay (National Center for Advancing Translational Sciences (NCATS))
